# Experimental data from PubChem BioAssay AID1457 (National Center for Advancing Translational Sciences (NCATS), 2008).
# About 730 (0.35%) of roughly 210,000 compounds were called active. A call without a number means that no potency is given here. Not shown: some 1% with an inconclusive outcome. The call rests on the fitted dose curve; in most records, active means well fitted inhibition curve with a large enough effect; inconclusive means small, poorly fitted or top-dose-only effect; inactive means no such curve, though single readings can be large or run the other way. Many of the other results were omitted from the sample, so actives are more common in it than they were.
# Experiment: qHTS Assay for Identifying the Cell-Membrane Permeable IMPase Inhibitors: Potentiation with Lithium;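 further: IP1 builds up when IMPase is blocked and the TR-FRET signal falls; nearly all actives have a fitted effect of over 50% in size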
# Conditions: CHO-M1 cells, IP1 TR-FRET (IP-One), carbachol + lithium; series mostly up to 59.4 µM
# Summary of the method: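 Concentration–response in CHO-M1 cells, lithium-potentiated; 30 min at 37C. IP1 detected by competitive TR-FRET after 10 min lysis at RT. Hill-fitted AC50.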
# Potency means the concentration at half of the fitted maximal effect.
row,Compound,Potency
1,O=C(Nc1ccnc(-c2ccncc2)n1)c1cccs1,inactive
2,O=C(COC(=O)c1ccccc1)Nc1ccccc1Sc1ccccc1,inactive
3,CC1(C)O[C@@H]2C[C@@H]3[C@H]4C[C@@H](F)C5=CC(=O)C=C[C@]5(C)[C@@]4(F)[C@@H](O)C[C@]3(C)[C@]2(C(=O)CO)O1,inactive
4,COC(=O)C/C=C/[C@@H](C)[C@H](NC(=O)OCC(Cl)(Cl)Cl)c1ccccc1,inactive
5,C=CC1=C2C=C(C3CC3)N(CC(C)C)C=C2C(=O)C(C)(OC(=O)c2ccco2)C1=O (stereo unspecified),inactive
6,C=C(C(C)=O)C(O)c1ccc([N+](=O)[O-])cc1 (stereo unspecified),inactive
7,N#Cc1c(-c2ccc(Cl)cc2)c2c([nH]c1=S)CCCC2,inactive
8,Cc1ccc2cc(C#N)c(SCC(=O)NCC3CCCO3)nc2c1C (stereo unspecified),inactive
9,COc1ccc(-c2c(C)cc3oc(=O)cc(-c4ccccc4)c3c2C)cc1OC,inactive
10,Cc1cc(C)c(C#N)c(SCC(=O)Nc2ccccc2)n1,inactive
11,CC(=O)Oc1ccc(NC(=O)CCC2CCCCC2)c(C(=O)O)c1,inactive
12,S=c1nccc(-c2cc(Cl)sc2Cl)[nH]1,11.2 µM (active)
13,CC1Cc2cc(/C(O)=C3\C(=O)C(=O)N(CCN4CCOCC4)C3c3ccccc3F)ccc2O1 (stereo unspecified),10 µM (active)
14,C=CC1=C2C=C(C3CC3)N(C(CO)CO)C=C2C(=O)C(C)(OC(=O)c2ccco2)C1=O (stereo unspecified),inactive
15,O=C(COC(=O)c1cccc(Br)c1)Nc1cccc2c1C(=O)c1ccccc1C2=O,11.2 µM (active)
16,C=CCNC(=O)CSc1nc2sc(C)c(C)c2c(=O)[nH]1,inactive
17,COC(=O)C1=C(C(=O)OC)[C@@H]2Nc3ccccc3[C@@]23C[C@@H](C(=O)OC)N(S(=O)(=O)c2ccc([N+](=O)[O-])cc2)C3=N1,inactive
18,CSc1ncnc2sc(C)c(C)c12,inactive
19,O=C1OCCN1C(=O)[C@H]1[C@H](c2ccccc2)C(c2ccc(F)cc2)=NN1c1ccccc1,inactive
20,CCCCC/C=C\C/C=C\CCCCCCCCCC(=O)O,inactive
21,C[C@@]12CCC(=O)C=C1CC[C@H]1C2[C@@H](O)C[C@]2(C)[C@@H]1CC[C@@]2(O)C(=O)COC(=O)C1CCCC1 (stereo partly specified),inactive
22,COC(=O)c1ccc(CSc2nc3ccccc3c(=O)n2-c2cccc(OC)c2)o1,inactive

row,Compound,Potency
1,C=C(C)C(=O)c1ccc(F)cc1,inactive
2,CC(C)c1cnc(NC(=O)Cc2ccccc2)s1,inactive
3,O=C(Nc1ccc(Sc2ccc(Br)cc2)cc1)c1ccco1,inactive
4,O=C1C=C(c2ccccc2)CCC1,inactive
5,COC(C)C(C(=O)OCC1=CCN2CC[C@H](O)[C@@H]12)C(C)C (stereo partly specified),inactive
6,CCCCC[C@H](O)/C=C/[C@@H]1[C@@H](CC(=O)CCC(=O)O)[C@@H](O)C[C@H]1O,inactive
7,COc1ccc(CC(N)C(=O)NC2C(O)[C@H](n3cnc4c(N(C)C)ncnc43)O[C@@H]2CO)cc1 (stereo partly specified),inactive
8,CCCCC/C=C\C/C=C\CCCCCCCCCC(N)=O,inactive
9,CCC(C)[C@@H](N)C(=O)O (stereo partly specified),inactive
10,COC(=O)C1=C(C(=O)OC)[C@@H]2N(C)c3ccccc3[C@@]23C[C@@H](C(=O)OC)N(C(=O)c2ccco2)C3=N1,inactive
11,CC(O)[C@@H](N)C(=O)O (stereo partly specified),inactive
12,CC(=O)CC(c1ccccc1)C1C(=O)Oc2ccccc2C1=O (stereo unspecified),inactive
13,CC1=C2[C@@H](O)[C@H]([C@@H](C)C(=O)NCCC(C)C)CC[C@@]2(C)C=CC1=O,inactive
14,O=C(CSc1nc2c(cnn2-c2ccc(F)cc2)c(=O)[nH]1)N1CCCCCC1,inactive
15,CCCCC/C=C\C/C=C\CCCCCCCCCC(=O)NCC(=O)O,inactive
16,O=C(Oc1ccccc1)Oc1ccc2c(c1)oc(=O)c1ccccc12,10 µM (active)
17,COc1ccc(/C(O)=C2/C(=O)C(=O)N(c3nc(C)c(C)s3)C2c2ccco2)cc1 (stereo unspecified),12.6 µM (active)
18,COC(=O)CCCC1=CC2=CC(=O)C(C)(OC(=O)c3cccs3)C(=O)C2=CN1c1cccc(C#N)c1 (stereo unspecified),inactive
19,Nc1nc2c(ncn2[C@@H]2O[C@H](COP(=O)(O)OP(=O)(O)OP(=O)(O)O)[C@@H](O)C2O)c(=O)[nH]1 (stereo partly specified),inactive
20,N#C/C(=C(/O)COc1cccc2ccccc12)c1nc2ccccc2[nH]1,inactive
21,CC(C)(Oc1ccc(C2CC2(Cl)Cl)cc1)C(=O)O (stereo unspecified),inactive
22,NCCC(=O)c1ccccc1N,inactive

row,Compound,Potency
1,CO[C@@]12[C@@H](COC(N)=O)C3=C(C(=O)C(C)=C(N)C3=O)N1C[C@@H]1N[C@@H]12,inactive
2,CC(C)C1=CC2=CC[C@H]3[C@](C)(C(=O)O)CCC[C@]3(C)C2CC1 (stereo partly specified),inactive
3,COC(=O)C(C(=O)OC)[C@@H](NC=O)c1ccccc1,inactive
4,CN(c1nc2ccccc2n2c(-c3ccco3)nnc12)S(=O)(=O)c1ccccc1,7.94 µM (active)
5,C=CCN(CC=C)S(=O)(=O)c1ccc(C(=O)Nc2sc3c(c2C(N)=O)CCCCC3)cc1,10 µM (active)
6,CCc1ccc(NC2Nc3cc(C)nn3S2)cc1 (stereo unspecified),inactive
7,CC1=C(C/C=C(\C)CCCC(C)CCCC(C)CCCC(C)C)C(=O)c2ccccc2C1=O (stereo unspecified),inactive
8,CN(C)c1nc(-c2cccnc2)nc(-c2ccc(Cl)cc2)c1C#N,7.94 µM (active)
9,N#C/C(=C(/O)COC(=O)COc1ccc(Cl)cc1)c1nc2ccccc2[nH]1,inactive
10,Cc1c(Cc2ccccc2)c(=O)oc2cc(OCC(N)=O)ccc12,inactive
11,COc1cccc(CC(=O)N2CCc3nc(COc4ccccc4)c4c(c3C2)CO[C@@H](C)C4)c1,inactive
12,C[C@@H]1C(c2ccc(F)cc2)=NN(c2ccc(Br)cc2)[C@H]1C(=O)N1CCOC1=O,inactive
13,COC(=O)c1sc2[nH]c(=S)n(N)c(=O)c2c1C,10 µM (active)
14,CCN1C(=O)N[C@@H](CCc2ccccc2)C(C(=O)OC)=C1C,inactive
15,Cc1cc(NC(=O)COc2ccc(Cl)cc2Cl)n(CCC#N)n1,inactive
16,N#Cc1cccc(CS(=O)(=O)c2nnnn2-c2cc(C(F)(F)F)cc(C(F)(F)F)c2)c1,inactive
17,O=C(CN1C(=O)c2cccc3cccc(c23)C1=O)N1CCCCC1,inactive
18,C=CCN1c2ccccc2[C@]23C[C@@H](C(=O)OC)N(S(=O)(=O)c4ccc([N+](=O)[O-])cc4)C2=NC(C(=O)OC)=C(C(=O)OC)[C@H]13,inactive
19,COc1cc(OC)c2c(c1)OC(=O)CC2c1cc(OC)c(OC)c(OC)c1 (stereo unspecified),inactive
20,C[C@H]1Cc2c(-c3ccccc3)nc3c(c2CO1)CN(S(=O)(=O)c1ccc(Cl)c2nonc12)CC3,inactive
21,CC/C=C\C/C=C\C/C=C\C/C=C\C/C=C\C/C=C\CCC(=O)NC(C)C(=O)O (stereo unspecified),inactive
22,CC(=O)c1sc2nc(SCC(=O)N3CCCCC3)[nH]c(=O)c2c1C,11.2 µM (active)

row,Compound,Potency
1,CC(C)=CCN1CCC2(CCc3ccccc32)CC1,inactive
2,CCOC(=O)C1=C(C(=O)OCC)C(C(=O)OCC)N(S(=O)(=O)C(F)(F)F)c2ccccc21 (stereo unspecified),inactive
3,O=C(C1=C(O)C(=O)N(c2ncccn2)C1c1cccs1)c1ccco1 (stereo unspecified),11.2 µM (active)
4,COC(=O)c1c(-c2cccs2)csc1NC(=O)CSc1ncnc2sc(C)c(C)c12,28.2 µM (active)
5,Cc1cc(C)n(-c2nc(SCC(=O)N3CCCC3)c3c4c(sc3n2)CCCC4)n1,inactive
6,COC(=O)N1C(/C=C/C=C/c2ccc(OC)cc2)=Cc2ccccc2C1CC(C)=O (stereo unspecified),inactive
7,C=CCC1CCC(=O)N2CCCC12 (stereo unspecified),inactive
8,C=CCN(CC=C)S(=O)(=O)c1ccc(C(=O)Nc2nc3c(s2)CCc2ccccc2-3)cc1,inactive
9,COCCN1C(=O)N[C@@H](CCc2ccccc2)[C@H](C(C)=O)[C@H]1C,inactive
10,Cc1nc2cc(NC(=O)CSc3nc4c(C)cccc4cc3C#N)ccc2s1,11.2 µM (active)
11,COCOc1cc(OC)ccc1C(=O)/C=C/c1ccc([N+](=O)[O-])cc1,inactive
12,O=C1CCC[C@@H]2CC(N3CCCCC3)C[C@@H]3CCN1[C@H]23 (stereo partly specified),inactive
13,O=C1OCCN1C(=O)[C@H]1[C@H](c2ccc(F)cc2)C(c2ccccc2)=NN1c1ccc(Br)cc1,inactive
14,COc1ccc(CC(=O)Nc2ccc(C(=O)NC(C)(C)C)cc2)cc1,inactive
15,C/C(Nc1ccc2oc(=O)ccc2c1)=C1/C(=O)CC2[C@@H]1C2(C)C (stereo partly specified),inactive
16,Cc1csc(-c2coc3cc(O[C@@H]4O[C@H](CO)[C@@H](O)[C@@H](O)[C@H]4O)ccc3c2=O)n1,inactive
17,CC(C)(C)OC(=O)NCCCCC1=CC2=CC(=O)C(C)(OC(=O)c3cccs3)C(=O)C2=CO1 (stereo unspecified),inactive
18,Cc1nonc1NC(=O)CSc1nc2ccccc2cc1C#N,inactive
19,COCCCN1C(=O)C(=O)/C(=C(/O)c2ccc3c(c2)CC(C)O3)C1c1cccnc1 (stereo unspecified),8.91 µM (active)
20,COc1cc(C2/C(=C(\O)c3ccc4c(c3)CC(C)O4)C(=O)C(=O)N2Cc2ccco2)ccc1O (stereo unspecified),inactive
